From ChEMBL document CHEMBL1157539, “Thousands of chemical starting points for antimalarial lead identification” (Nature, 2010)

tested on: HepG2; assay: GSK_TCMDC: Percent inhibition of human HepG2 cell line. Test compounds present at 10uM.; assay type: functional

Row | SMILES | Inhibition
1 | COc1ccccc1NC(=O)NC1CCN(CCCCCNC(=O)/C=C/c2ccc(Cl)c(Cl)c2)CC1 | 4%
2 | Fc1ccc(Nc2ccnc3cc(-c4ccc(CNCCN5CCOCC5)o4)ccc23)c(Cl)c1 | 34%
3 | CC(=O)Nc1ccc(CN(Cc2ccc(OC(C)(C)C)cc2)Cc2ccc3c(c2)OCCO3)cc1 | 7%
4 | O[C@H]1[C@H](OCc2ccc(-c3ccccc3)cc2)CC[C@@H]1N1CCCCC1 | 9%
